This assay deals with Plasmodium falciparum. Nature of the assay: GSK_TCMDC: Inhibition of Plasmodium falciparum Dd2 in whole red blood cells, using parasite LDH activity as an index of growth. Test compounds present at 2uM. In kind it is functional.
With `O=C1NC(=O)C(c2ccc(Cl)cc2)=C1Nc1cccc(S(=O)(=O)C(F)(F)F)c1`, the Inhibition is recorded as 51%. For `CCOC(=O)c1cncc(/C=C/c2cc(C)cnc2N)c1`, the Inhibition was determined as 3%. Regarding `COc1ccccc1-n1c(SCC(=O)Nc2ccccc2F)nc2cccnc21`, the Inhibition is listed as 88%.

The compound `CCNc1cc(C(=O)N[C@@H](Cc2ccccc2)[C@H](O)CN[C@@H]2CCc3ccccc32)cc(N2CCCC2=O)c1` showed an Inhibition of 93%.

With `Cc1cc(-c2nc3cc(C(=N)N)ccc3[nH]2)c(C)cc1-c1nc2cc(C(=N)N)ccc2[nH]1.Cl`, the Inhibition turned out to be 97%. The value for `CC(=O)Nc1ncc(C(=O)Nc2cccc(-c3ccc(-c4nc5ccccc5[nH]4)cc3)c2)s1` was 66%; that for `CCOC(=O)c1nc(-c2ccccc2)[nH]c1NC(=S)NC1CCCCC1` was 1%. The compound `Cc1cc(NC(=O)NCCN2CCC(NC(=O)c3cccc(Br)c3)C2)c2ccccc2n1.O=C(O)C(F)(F)F` (stereo not given) returned an Inhibition of 60%.

As to `O=C(Nc1ccccc1C(F)(F)F)Nc1nn(Cc2c(F)cccc2Cl)cc1Br`, the Inhibition was 86%.

Compound `COc1ccc2nccc([C@@H](O)CN3CCC(NCCNc4ccccn4)CC3)c2c1.O=C(O)C(=O)O` displayed an Inhibition of 14%. The value for `CC(=O)Nc1ccc(CN2CCc3ccc(NS(=O)(=O)c4cccc(OCc5ccc(Cl)cc5)c4)cc3CC2)s1` was 7%; that for `CN1CCCN(Cc2cccc(-c3ccc(NC(=O)c4ccc(Cl)cc4)cc3)c2)CC1.O=C(O)C(F)(F)F` was 35%; that for `O=C(Nc1ccc(-c2nc3ccccc3[nH]2)cc1)c1ccc(S(=O)(=O)N2CCc3ccccc32)cc1` was 34%. For the compound `COc1ccc(Cl)cc1N1CCN(CCCNC(=O)c2ccc(-c3nc4cc(Cl)c(F)cc4[nH]3)c(F)c2)CC1`, the Inhibition is on record as 91%. With `O=C(Nc1nc(-c2cc(F)ccc2F)cs1)c1cncc(Br)c1`, the Inhibition is given as 3%. `CCN(CC)CCN(Cc1ccc(-c2ccc(C(F)(F)F)cc2)cc1)C(=O)Cn1c(CCc2cccc(F)c2F)nc(=O)c2sccc21.O=C(O)C(O)C(O)C(=O)O` showed an Inhibition of 70%. To `COc1ccc2[nH]c(C)cc(=NN=Cc3ccccc3)c2c1` belongs 6%; to `O=C1c2ccccc2C(=O)N1c1ccc(S(=O)(=O)N2CCOCC2)cc1`, 0%.

As to `Cc1noc(C)c1-c1cccc(CNCc2ccc(-c3cccc(-c4nc5cc(F)ccc5[nH]4)c3)cc2)c1.O=C(O)C(F)(F)F`, the Inhibition is given as 84%. The value for `CCC[C@@H]([C@@H](CC1CCCCC1)C(=O)N[C@H](C(=O)Nc1nccs1)[C@H](C)O)N(O)C=O` was 75%; that for `CN(C)c1ccc(/N=C2/N/C(=N/c3ccc(N(C)C)cc3)c3ccccc32)cc1` was 20%.

On to `COc1ccc2c(=NN=CC=Cc3ccccc3)cc(C)[nH]c2c1`, for which the Inhibition was found to be 56%.

Compound `O=C(O[C@@H]1CN[C@H](C#Cc2cc3ncnc(Nc4ccc5c(cnn5Cc5cccc(F)c5)c4)c3s2)C1)N1CCCC1` yielded an Inhibition of 56%.

Consider `Cc1cc(NC(=O)Nc2ccc(C(C)(C)C)cc2)c2ccccc2n1`, for which the Inhibition is 57%. On to `Nc1nc(N)c2c(ccc3c2ccn3Cc2ccccc2)n1`, for which the Inhibition is reported as 94%. Turning to `COc1ccc(N2CCN(CCCCNC(=O)c3ccc(NC(=O)c4ccc(OC(F)(F)F)cc4)cc3)CC2)c(OC)c1`, the Inhibition worked out at 90%. Compound `CCCCNc1nccc2ccc(-c3ccncc3)cc12` came in with an Inhibition of 1%. To `C=CCc1ccc(C2CCN(CCCCNC(=O)c3ccc(NC(=O)c4ccc(Cl)cc4)cc3)CC2)cc1` belongs 97%; to `Cc1cccc2nc(-c3ccc(-c4ccc(CNCCCN5CCCC5=O)cc4)cc3)[nH]c12.O=C(O)C(F)(F)F`, 47%; to `CCCOc1ccc(-c2nonc2NC(=O)c2cccc(OC)c2)cc1OCCC`, 100%. In the case of `N#Cc1ccc(NC(=O)c2ccc(C(=O)NCCCCN3CCC(c4ccc5c(c4OCCOC4CCCCO4)CCCC5)CC3)cc2)cc1` (stereo not given), the Inhibition is given as 97%. The compound `COc1ccccc1-c1cccc(CNC2CCN(CC3Cn4c(=O)ccc5ccc(F)c3c54)CC2)c1.O=C(O)C(F)(F)F` (stereo not given) returned an Inhibition of 0%. Turning to `C[C@H](Cc1ccc(C[C@@H](C)NC[C@H](O)c2cccc(Cl)c2)cc1)NC[C@H](O)COc1ccccc1.Cl`, the Inhibition stood at 60%. Turning to `CC(C)Oc1ccc(N2CCN(CCCCNC(=O)c3ccc(NC(=O)c4ccc(Cl)cc4)cc3)CC2)c(OC(C)C)c1`, the Inhibition was determined as 85%.

In the case of `COc1ccc(CCNCCCCCNCCc2ccc(Cl)cc2)cc1OC.Cl`, the Inhibition stood at 0%. `Cl.N=C(N)c1ccc(OCc2cccc(COc3ccc(C(=N)N)cc3I)c2)c(I)c1` had an Inhibition of 100%. To `CCCCN(CCCC)CC(O)c1cc(-c2ccc(Cl)cc2)nc2c(Cl)cc(Cl)cc12.Cl` (stereo not given) belongs 97%; to `NCCNc1ccnc2cc(Cl)ccc12`, 54%. With `COc1cc(NC(=O)/C=C/c2cc(F)cc(F)c2F)cc(OCCN2CCC3(CC2)OCCO3)c1.O=C(O)C(=O)O`, the Inhibition stood at 26%.

`Cc1cc(N[C@@H](CC(C)C)C(=O)NCCOc2ccccc2)nc(NCCOc2ccccc2)n1.O=C(O)C(F)(F)F`: the Inhibition is reported as 6%.

What is called Inhibition is the drop in the measured response relative to a control, in per cent. Low values mean a response near the control, high ones a response far below the control.

The values are drawn from ChEMBL document CHEMBL1157539, “Thousands of chemical starting points for antimalarial lead identification” (Nature, 2010).
